# In PubChem BioAssay (Tox21):
# Results filed as inconclusive are left out. Where a call stands in place of a potency, no number is given. A number with no mark means an inactive call. Activity calls are given as the source filed them. Unless noted, the call rests on the fitted dose curve; in most records, active means well fitted curve in the direction sought with a large enough effect in the repeat runs; inconclusive means weak or mixed curves; inactive means no such curve, though single readings can be large; an effect the other way counts as inactive or inconclusive.
# Experiments:
# [1] = qHTS assay to identify aromatase inhibitors - cell viability counter screen (AID 743084);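 further: cells stimulated with testosterone during compound exposure; nearly all actives have a fitted effect of over 55% in size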
# [2] = target: Aryl hydrocarbon receptor (Homo sapiens) (UniProt P35869); test: qHTS assay to identify small molecule that activate the aryl hydrocarbon receptor (AhR) signaling pathway (AID 743085); further: nearly all actives have a fitted effect of over 15% in size; further: potency means the concentration at half of the fitted maximal effect;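 on activation: HG2L7.5c1 human HepG2 liver cells with stably integrated DRE-driven firefly reporter; series mostly up to about 70 µM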
# Aryl hydrocarbon receptor (Homo sapiens), sequence (P35869 whole entry, looked up): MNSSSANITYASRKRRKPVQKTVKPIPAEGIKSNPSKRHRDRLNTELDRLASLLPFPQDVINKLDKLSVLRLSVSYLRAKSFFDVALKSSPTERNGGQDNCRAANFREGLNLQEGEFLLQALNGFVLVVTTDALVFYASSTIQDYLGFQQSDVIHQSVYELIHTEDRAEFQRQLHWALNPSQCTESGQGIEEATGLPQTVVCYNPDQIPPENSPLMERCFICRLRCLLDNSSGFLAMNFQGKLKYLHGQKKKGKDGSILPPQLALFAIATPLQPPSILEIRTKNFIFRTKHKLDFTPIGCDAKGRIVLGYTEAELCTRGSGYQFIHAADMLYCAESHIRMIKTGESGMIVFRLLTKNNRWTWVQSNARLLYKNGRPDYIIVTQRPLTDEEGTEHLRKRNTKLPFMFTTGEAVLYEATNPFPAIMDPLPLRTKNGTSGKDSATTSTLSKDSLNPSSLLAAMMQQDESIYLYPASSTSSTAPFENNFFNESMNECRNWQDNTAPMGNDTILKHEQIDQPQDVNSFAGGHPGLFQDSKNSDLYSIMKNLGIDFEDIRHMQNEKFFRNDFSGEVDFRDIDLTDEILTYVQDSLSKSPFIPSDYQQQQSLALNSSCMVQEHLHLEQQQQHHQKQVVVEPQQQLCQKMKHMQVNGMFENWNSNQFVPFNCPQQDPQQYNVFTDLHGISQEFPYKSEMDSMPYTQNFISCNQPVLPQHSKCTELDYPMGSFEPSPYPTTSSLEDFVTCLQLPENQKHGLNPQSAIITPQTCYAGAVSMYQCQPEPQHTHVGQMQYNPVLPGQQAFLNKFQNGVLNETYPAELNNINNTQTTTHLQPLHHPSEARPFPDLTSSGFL
# Summary of the method: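 Steps: seed HepG2-AhR-luc cells; allow 5 h at 37C; pin-transfer test compound or vehicle; incubate 24 h at 37C; add viability dye (30 min, 37C) and read fluorescence; add luciferase substrate (30 min, RT) and read luminescence.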
# [3] = qHTS assay to identify small molecule that activate the aryl hydrocarbon receptor (AhR) signaling pathway - cell viability counter screen (AID 743086);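 further: HepG2 liver cells carrying the AhR DRE luciferase reporter; series mostly up to about 70 µM; nearly all actives have a fitted effect of over 45% in size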
# Summary of the method: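 Cytotoxicity counter screen: CellTiter-Fluor signal (30 min, 37 C) in 4000 HepG2 cells/well carrying the DRE-luciferase reporter, following 24 h compound exposure at 37 C.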
# [4] = target: Peroxisome proliferator-activated receptor gamma (Homo sapiens) (UniProt P37231); test: qHTS assay to identify small molecule agonists of the peroxisome proliferator-activated receptor gamma (PPARg) signaling pathway (AID 743094; active means well fitted activation curve with a large enough effect in the signal ratio in the repeat runs, not every such curve was filed as active; the % refers to the signal ratio)
# Peroxisome proliferator-activated receptor gamma (Homo sapiens), sequence (P37231 whole entry, looked up): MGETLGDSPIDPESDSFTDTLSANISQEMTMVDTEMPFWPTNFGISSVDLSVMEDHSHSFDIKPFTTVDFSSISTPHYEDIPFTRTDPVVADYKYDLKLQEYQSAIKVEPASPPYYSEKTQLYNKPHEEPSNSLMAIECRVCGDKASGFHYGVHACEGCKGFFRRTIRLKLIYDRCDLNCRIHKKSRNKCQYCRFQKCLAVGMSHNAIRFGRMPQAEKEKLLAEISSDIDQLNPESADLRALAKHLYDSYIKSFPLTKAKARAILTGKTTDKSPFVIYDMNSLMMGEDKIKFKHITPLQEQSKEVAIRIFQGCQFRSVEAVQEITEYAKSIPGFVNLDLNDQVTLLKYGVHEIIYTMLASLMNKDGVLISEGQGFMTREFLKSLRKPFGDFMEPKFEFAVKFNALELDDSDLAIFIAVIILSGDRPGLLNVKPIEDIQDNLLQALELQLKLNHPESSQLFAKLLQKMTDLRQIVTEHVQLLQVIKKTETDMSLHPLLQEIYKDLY
# Summary of the method: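 Following 5 h plating at 37C, PPARg-bla HEK293H cells receive compound or DMSO for 17 h; fluorescence intensity is recorded after LiveBLAzer B/G loading for 1 h at room temperature.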
# [5] = qHTS assay to identify small molecule antagonists of the peroxisome proliferator-activated receptor gamma (PPARg) signaling pathway - cell viability counter screen (AID 743194); further: nearly all actives have a fitted effect of over 55% in size
# Summary of the method: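 Viability was measured as CellTiter-Glo luminescence in GeneBLAzer PPARg UAS-bla HEK293H cells. These cells had been exposed 17 h at 37 C to compounds together with rosiglitazone at 50 nM final, with the beta-lactamase readout taken in the same wells.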
# [6] = qHTS assay for small molecule agonists of the antioxidant response element (ARE) signaling pathway (AID 743202; active means well fitted activation curve with a large enough effect in the signal ratio in the repeat runs, not every such curve was filed as active; the % refers to the signal ratio)
# Summary of the method: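 An ARE-responsive beta-lactamase gene stably integrated in HepG2 cells serves as reporter. After 5 h plating and 16 h compound incubation at 37 C, fluorescence of the B/G FRET substrate was measured.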
# [7] = qHTS assay for small molecule agonists of the antioxidant response element (ARE) signaling pathway - cell viability counter screen (AID 743203; calls by dose curve; further: nearly all actives have a fitted effect of over 55% in size)
# Summary of the method: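 Compounds in DMSO were pinned onto ARE-bla HepG2 cells plated 5 hrs earlier at 2,000 cells/well. Sixteen hours later at 37C/5% CO2, CellTiter-Glo was added and luminescence measured after 30 min at room temperature.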
# [8] = qHTS assay for small molecule activators of the heat shock response signaling pathway - cell viability counter screen (AID 743209); further: nearly all actives have a fitted effect of over 50% in size
# Summary of the method: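 Counter screen for cytotoxicity in HeLa HSE-bla reporter cells. Treatment was 5 h at 37 C; viability was detected by luminescent ATP assay (CellTiter-Glo) in the same wells as the beta-lactamase read.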
# [9] = qHTS assay for small molecule activators of the heat shock response signaling pathway (AID 743210; active means well fitted activation curve with a large enough effect in the signal ratio in the repeat runs, with a control signal flat, not every such curve was filed as active; the % refers to the signal ratio;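 further: HeLa cells with beta-lactamase reporter driven by heat shock elements; series mostly up to about 63 µM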)
# Summary of the method: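 In HSE-bla HeLa cells, 5 h compound incubation (37 C) precedes addition of LiveBLAzer B/G substrate; after 2.5 h at room temperature, fluorescence intensity indicates reporter induction.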
# [10] = qHTS assay to identify small molecule agonists of the peroxisome proliferator-activated receptor delta (PPARd) signaling pathway - cell viability counter screen (AID 743211); further: nearly all actives have a fitted effect of over 55% in size
# Summary of the method: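 Viability of GeneBLAzer PPARd UAS-bla HEK293H cells was assessed after 17 h compound incubation at 37C, using CellTiter-Glo reagent added after the reporter read and luminescence recorded 30 min later.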
# [11] = qHTS assay to identify small molecule antagonists of the peroxisome proliferator-activated receptor delta (PPARd) signaling pathway - cell viability counter screen (AID 743213); further: nearly all actives have a fitted effect of over 50% in size
# Summary of the method: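 Same-well viability: cells pre-incubated 5 h, dosed with compound plus 300 nM L165041, kept 17 h at 37 C, FRET substrate 2 h RT, then CellTiter-Glo 30 min RT and luminescence.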
# [12] = qHTS assay to identify small molecule agonists of the farnesoid-X-receptor (FXR) signaling pathway - cell viability counter screen (AID 743218); further: nearly all actives have a fitted effect of over 45% in size
# Summary of the method: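 After 16 h at 37 C with test compounds, FXR-bla HEK 293T cells were given LiveBLAzer B/G substrate for 2 h at RT and then CellTiter-Glo; luminescence was taken after 30 min.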
# [13] = qHTS assay to identify small molecule antagonists of the farnesoid-X-receptor (FXR) signaling pathway - cell viability counter screen (AID 743221; active means well fitted cell-killing curve with a large enough effect in the repeat runs, not every such curve was filed as active; further: nearly all actives have a fitted effect of over 50% in size)
# Summary of the method: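 Quantitative HTS of the Tox21 10K library run in parallel with the beta-lactamase reporter read. HEK 293T cells carrying a UAS-driven bla reporter got compound and 50 uM CDCA (final) for 16 h; ATP-based luminescence followed.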
# [14] = target: Vitamin D3 receptor (Homo sapiens) (UniProt P11473); test: qHTS assay to identify small molecule agonists of the vitamin D receptor (VDR) signaling pathway (AID 743222; calls by dose curve)
# Vitamin D3 receptor (Homo sapiens), sequence (P11473 whole entry, looked up): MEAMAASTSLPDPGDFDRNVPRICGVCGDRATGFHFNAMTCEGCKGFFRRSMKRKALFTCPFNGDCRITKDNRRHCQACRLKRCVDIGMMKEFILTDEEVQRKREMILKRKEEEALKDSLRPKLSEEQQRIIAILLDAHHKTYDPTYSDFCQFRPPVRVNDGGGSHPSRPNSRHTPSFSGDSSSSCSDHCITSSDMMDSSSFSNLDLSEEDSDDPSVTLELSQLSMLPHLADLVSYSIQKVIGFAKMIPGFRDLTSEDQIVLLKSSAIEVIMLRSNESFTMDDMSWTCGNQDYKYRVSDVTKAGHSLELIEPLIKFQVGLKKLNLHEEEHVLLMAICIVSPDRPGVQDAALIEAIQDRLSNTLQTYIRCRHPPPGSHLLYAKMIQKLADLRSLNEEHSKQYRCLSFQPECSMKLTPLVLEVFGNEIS
# Summary of the method: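 VDR-bla cells were seeded, left 4 h, treated with compounds in DMSO for 16 h, incubated 2 h at RT with B/G FRET substrate, and read for fluorescence.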
# [15] = target: Vitamin D3 receptor (Homo sapiens) (UniProt P11473); test: qHTS assay to identify small molecule antagonists of the vitamin D receptor (VDR) signaling pathway (AID 743223; active means well fitted inhibition curve with a large enough effect in the signal ratio in the repeat runs, not every such curve was filed as active; the % refers to the signal ratio)
# Summary of the method: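 Fluorescence from LiveBLAzer B/G FRET substrate, read after 2 h at room temperature, reflects beta-lactamase reporter activity in VDR-bla cells treated 16 h at 37C with compounds and agonist 1alpha,25-dihydroxyvitamin D3 (3 nM final).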
# [16] = target: Peroxisome proliferator-activated receptor gamma (Homo sapiens) (UniProt P37231); test: qHTS assay to identify small molecule antagonists of the peroxisome proliferator-activated receptor gamma (PPARg) signaling pathway (AID 743191; calls by dose curve; further: series mostly up to about 63 µM; nearly all actives have a fitted effect of over 30% in size)
# Summary of the method: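 Beta-lactamase reporter under UAS control in HEK293H PPARg-bla cells; compound treatment 17 h at 37C. Read-out: fluorescence intensity after 1 h room-temperature incubation with LiveBLAzer B/G FRET substrate.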
# [17] = target: Peroxisome proliferator-activated receptor delta (Homo sapiens) (UniProt Q03181); test: qHTS assay to identify small molecule agonists of the peroxisome proliferator-activated receptor delta (PPARd) signaling pathway (AID 743212; calls by dose curve)
# Peroxisome proliferator-activated receptor delta (Homo sapiens), sequence (Q03181 whole entry, looked up): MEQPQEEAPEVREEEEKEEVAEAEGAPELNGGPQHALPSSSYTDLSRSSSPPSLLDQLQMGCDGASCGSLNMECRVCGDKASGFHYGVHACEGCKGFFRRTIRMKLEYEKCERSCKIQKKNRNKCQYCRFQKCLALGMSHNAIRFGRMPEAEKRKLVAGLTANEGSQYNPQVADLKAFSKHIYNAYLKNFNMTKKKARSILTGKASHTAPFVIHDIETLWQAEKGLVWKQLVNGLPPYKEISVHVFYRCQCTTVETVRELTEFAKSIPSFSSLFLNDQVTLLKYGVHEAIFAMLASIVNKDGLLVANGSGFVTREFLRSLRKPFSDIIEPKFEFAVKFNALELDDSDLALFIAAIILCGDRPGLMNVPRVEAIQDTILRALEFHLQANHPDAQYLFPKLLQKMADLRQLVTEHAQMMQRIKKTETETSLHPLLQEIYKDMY
# Summary of the method: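 HEK293H UAS-bla reporter cells, human PPARd system; compounds delivered in DMSO after 5 h plating, then at 37 C. Beta-lactamase FRET read, 2 h RT substrate step.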
# [18] = target: Peroxisome proliferator-activated receptor delta (Homo sapiens) (UniProt Q03181); test: qHTS assay to identify small molecule antagonists of the peroxisome proliferator-activated receptor delta (PPARd) signaling pathway (AID 743215; active means well fitted inhibition curve with a large enough effect in the signal ratio in the repeat runs, not every such curve was filed as active; the % refers to the signal ratio;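 further: cells stimulated with agonist L165041 at 300 nM final during compound exposure; series mostly up to about 62 µM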)
# Summary of the method: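 With L165041 present at 300 nM final, compounds were incubated 17 h at 37 C on PPARd UAS-bla HEK293H cells. A FRET-based beta-lactamase substrate was then applied for 2 h at room temperature and fluorescence intensity recorded.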
# [19] = target: Bile acid receptor (Homo sapiens) (UniProt Q96RI1); test: qHTS assay to identify small molecule antagonists of the farnesoid-X-receptor (FXR) signaling pathway (AID 743217; active means well fitted inhibition curve with a large enough effect in the signal ratio in the repeat runs, not every such curve was filed as active; the % refers to the signal ratio)
# Bile acid receptor (Homo sapiens), sequence (Q96RI1 whole entry, looked up): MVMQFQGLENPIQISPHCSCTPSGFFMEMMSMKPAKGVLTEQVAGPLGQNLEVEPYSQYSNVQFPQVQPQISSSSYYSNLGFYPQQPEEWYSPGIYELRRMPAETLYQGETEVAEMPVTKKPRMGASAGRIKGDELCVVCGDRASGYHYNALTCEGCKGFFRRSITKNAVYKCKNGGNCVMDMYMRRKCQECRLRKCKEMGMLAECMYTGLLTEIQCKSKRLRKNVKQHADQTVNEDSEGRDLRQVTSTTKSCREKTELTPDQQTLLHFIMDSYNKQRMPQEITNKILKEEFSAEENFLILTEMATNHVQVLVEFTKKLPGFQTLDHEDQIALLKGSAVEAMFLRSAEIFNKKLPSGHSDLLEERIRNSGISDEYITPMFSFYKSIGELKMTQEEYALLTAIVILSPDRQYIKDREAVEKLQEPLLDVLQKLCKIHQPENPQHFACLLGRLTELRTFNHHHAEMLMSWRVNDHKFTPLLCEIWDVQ
# Summary of the method: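 In this cell-based antagonist screen, inhibition of CDCA-driven (50 uM final) UAS-beta-lactamase expression in HEK 293T cells was measured by FRET fluorescence following 16 h compound exposure at 37 °C.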
# [20] = target: Bile acid receptor (Homo sapiens) (UniProt Q96RI1); test: qHTS assay to identify small molecule agonists of the farnesoid-X-receptor (FXR) signaling pathway (AID 743220; active means well fitted activation curve with a large enough effect in the signal ratio in the repeat runs, not every such curve was filed as active; the % refers to the signal ratio)
# Summary of the method: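 Beta-lactamase reporter under UAS control in GeneBLAzer FXR HEK 293T cells (5000/well) measured with LiveBLAzer FRET substrate after 2 h at room temperature. Compound exposure lasted 16 h at 37C.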
smiles,measurement,setting,value
C=C(C)C1CC=C(C)C(=O)C1 (stereo not drawn),Potency,[1],inactive
same,Potency,[2],inactive
same,Potency,[3],inactive
same,Potency,[4],inactive
same,outcome,[5],inactive
same,Potency,[6],inactive
same,outcome,[7],inactive
same,Potency,[8],inactive
same,outcome,[9],inactive
same,outcome,[10],inactive
same,outcome,[11],inactive
same,outcome,[12],inactive
same,outcome,[13],inactive
same,outcome,[14],inactive
same,outcome,[15],inactive
CCCCOC(=O)[C@H](C)O,Potency,[1],inactive
same,Potency,[2],inactive
same,Potency,[3],inactive
same,Potency,[4],inactive
same,outcome,[16],inactive
same,outcome,[5],inactive
same,outcome,[7],inactive
same,Potency,[8],inactive
same,outcome,[9],inactive
same,outcome,[10],inactive
same,outcome,[17],inactive
same,outcome,[11],inactive
same,outcome,[18],inactive
same,outcome,[19],inactive
same,outcome,[12],inactive
same,outcome,[20],inactive
same,outcome,[13],inactive
same,outcome,[14],inactive
same,outcome,[15],inactive
CC1(C)O[C@H]2CC(=O)OC[C@]23[C@H]2CC[C@@]4(C)[C@H](c5ccoc5)OC(=O)[C@H]5O[C@]54[C@]2(C)C(=O)C[C@@H]13,Potency,[1],inactive
same,Potency,[2],inactive
same,Potency,[3],inactive
same,Potency,[4],inactive
same,outcome,[5],inactive
same,Potency,[6],inactive
same,outcome,[7],inactive
same,Potency,[8],inactive
same,outcome,[9],inactive
same,outcome,[10],inactive
same,outcome,[17],inactive
same,outcome,[11],inactive
same,outcome,[18],inactive
same,outcome,[12],inactive
same,outcome,[13],inactive
same,outcome,[14],inactive
same,outcome,[15],inactive
CC1(C)CC(OC(=O)CCCCCCCCC(=O)OC2CC(C)(C)NC(C)(C)C2)CC(C)(C)N1,Potency,[1],inactive
same,Potency,[2],inactive
same,Potency,[3],inactive
same,Potency,[4],inactive
same,outcome,[16],inactive
same,outcome,[5],inactive
same,outcome,[7],inactive
same,Potency,[8],inactive
same,outcome,[10],inactive
same,outcome,[17],inactive
same,outcome,[11],inactive
same,outcome,[12],inactive
same,outcome,[13],inactive
same,outcome,[14],inactive
same,outcome,[15],inactive
CCCCOCC(C)O (stereo not drawn),Potency,[1],inactive
same,Potency,[2],inactive
same,Potency,[3],inactive
same,Potency,[4],inactive
same,outcome,[16],inactive
same,outcome,[5],inactive
same,outcome,[7],inactive
same,Potency,[8],inactive
same,outcome,[9],inactive
same,outcome,[10],inactive
same,outcome,[11],inactive
same,outcome,[12],inactive
same,outcome,[13],inactive
same,outcome,[14],inactive
C[Si]1(C)O[Si](C)(C)O[Si](C)(C)O[Si](C)(C)O[Si](C)(C)O1,Potency,[1],inactive
same,Potency,[2],inactive
same,Potency,[3],inactive
same,Potency,[4],inactive
same,outcome,[5],inactive
same,Potency,[6],inactive
same,outcome,[7],inactive
same,Potency,[8],inactive
same,outcome,[9],inactive
same,outcome,[10],inactive
same,outcome,[17],inactive
same,outcome,[11],inactive
same,outcome,[18],inactive
same,outcome,[12],inactive
same,outcome,[13],inactive
same,outcome,[14],inactive
N[C@@H](Cc1ccc(O)cc1)C(=O)O,Potency,[1],inactive
same,Potency,[2],inactive
same,Potency,[3],inactive
same,Potency,[4],inactive
same,"activity change, negative = cytotoxicity",[5],3.31% [at 13.2 µM]
same,activation,[6],-7.61% [at 8.36 µM]
same,"viability change, negative = cytotoxic",[7],19.5% [at 8.36 µM]
same,"activity change, negative = cytotoxicity",[8],-1.43% [at 13.2 µM]
same,activation,[9],0.612% [at 13.2 µM]
same,"activity change, negative = cytotoxicity",[10],3.38% [at 13.2 µM]
same,"viability change, negative = cytotoxic",[11],14.5% [at 13.7 µM]
same,"viability change, negative = cytotoxic",[12],-2.1% [at 13.2 µM]
same,"activity change, negative = cytotoxicity",[13],-1.49% [at 13.2 µM]
same,activation,[14],10.9% [at 13.4 µM]
same,"activity change, negative = inhibition",[15],1.57% [at 6.95 µM]
CC(=O)O[C@@H]1CC2CCC1(C)C2(C)C (stereo partly drawn),Potency,[1],inactive
same,Potency,[2],inactive
same,Potency,[3],inactive
same,Potency,[4],inactive
same,outcome,[5],inactive
same,Potency,[6],inactive
same,outcome,[7],inactive
same,Potency,[8],inactive
same,outcome,[9],inactive
same,outcome,[10],inactive
same,outcome,[11],inactive
same,outcome,[19],inactive
same,outcome,[20],inactive
same,outcome,[13],inactive
same,outcome,[14],inactive
same,outcome,[15],inactive
COc1c2occc2c(OC)c2c(=O)cc(C)oc12,Potency,[1],inactive
same,Potency,[2],114 nM (active)
same,Potency,[3],inactive
same,Potency,[4],inactive
same,outcome,[16],inactive
same,outcome,[5],inactive
same,Potency,[6],inactive
same,Potency,[8],inactive
same,outcome,[9],inactive
same,outcome,[10],inactive
same,outcome,[19],inactive
same,outcome,[12],inactive
same,outcome,[20],inactive
same,outcome,[13],inactive
same,outcome,[14],inactive
same,outcome,[15],inactive
